The subject of one assay is Staphylococcus aureus. Particulars: Concentration 32 ug.mL-1; ASSAY_TEST Inhibition of Bacterial Growth; detection method Absorption (OD600); MEDIA CAMHB; plate type 384well; NBS; CORNING #3640; time 18 hr.
The next assay has as its system Escherichia coli. The following applies: Concentration 32 ug.mL-1; ASSAY_TEST Inhibition of Bacterial Growth; detection method Absorption (OD600); MEDIA CAMHB; plate type 384well; NBS; CORNING #3640; time 18 hr.

Results with a measured potency or affinity are listed apart.

For the compound `C=C[C@H]1[C@H](O[C@@H]2O[C@H](CO)[C@@H](O)[C@H](O)[C@H]2O)OC=C2C(=O)OCC[C@]21O` [SWERTIAMARIN], the Inhibition in the assay on Staphylococcus aureus was 25.69%; in the assay with Escherichia coli it was 13.89%.

In the case of `CN(C)C(=N)NC(=N)N.Cl` [METFORMIN HYDROCHLORIDE], the Inhibition in the assay on Staphylococcus aureus was 23.29%.

One may read the Inhibition as the relative decrease from the control value, in per cent. A higher Inhibition goes with strong suppression.
